Measurements from the supplement of paper PMC6555819.

Columns and labels:
Experiment in all cases: PBM binding z-score (relative to random genomic background probes); higher = stronger binding; sequences stand for … in GC…GCGATTGACAGCGTAGAATGAAGG
[1] = system: FXR:RXRa (NR concentration 270 nM, RXRa partner concentration 90 nM)
Method in brief: (§1)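 Custom Agilent 4×180K protein-binding microarrays carried double-stranded probes, each with a 34-nt variable region. These regions held direct-repeat seeds, single-nucleotide variants, half-site ablations and random human genomic background sequences. Ligand-free nuclear receptor dimers were incubated on the arrays for 1 h, antibodies against each partner (one per run) detected binding, and scanned fluorescence was regression-normalized. Binding z-scores take the random background probes as reference.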

[2] = system: LXRa:RXRa (NR concentration 270 nM, RXRa partner concentration 90 nM)
Method in brief: as §1

[3] = system: LXRa homodimer (NR concentration 270 nM)
Method in brief: as §1

[4] = system: LXRb:RXRa (NR concentration 270 nM, RXRa partner concentration 90 nM)
Method in brief: as §1

[5] = system: LXRb homodimer (NR concentration 270 nM)
Method in brief: as §1

[6] = system: PPARa:RXRa (NR concentration 270 nM, RXRa partner concentration 90 nM)
Method in brief: as §1

[7] = system: PPARg:RXRa (NR concentration 180 nM, RXRa partner concentration 90 nM)
Method in brief: as §1

[8] = system: PPARg:RXRa 270nM:90nM, anti-RXR (NR concentration 270 nM, RXRa partner concentration 90 nM)
Method in brief: as §1

[9] = system: PPARg:RXRa 30nM:10nM, anti-RXR (NR concentration 30 nM, RXRa partner concentration 10 nM)
Method in brief: as §1

[10] = system: PPARg:RXRa 90nM:30nM, anti-RXR (NR concentration 90 nM, RXRa partner concentration 30 nM)
Method in brief: as §1

[11] = system: PPARg:RXRa DBDmut IVT, anti-RXR (DBD mutation: RXRa K156A/R161A, NR concentration 270 nM, RXRa partner concentration 90 nM)
Method in brief: as §1

[12] = system: PPARg:RXRa IVT, anti-PPARg (NR concentration 270 nM, RXRa partner concentration 90 nM)
Method in brief: as §1

[13] = system: PPARg DBDmut:RXRa IVT, anti-PPARg (DBD mutation: PPARg1 K132A/R137A, NR concentration 270 nM, RXRa partner concentration 90 nM)
Method in brief: as §1

[14] = system: PPARg DBDmut IVT, anti-PPARg (DBD mutation: PPARg1 K132A/R137A, NR concentration 270 nM)
Method in brief: as §1

[15] = system: PPARg homodimer (NR concentration 180 nM)
Method in brief: as §1

[16] = system: PXR:RXRa (NR concentration 270 nM, RXRa partner concentration 90 nM)
Method in brief: as §1

[17] = system: PXR homodimer (NR concentration 270 nM)
Method in brief: as §1

[18] = system: RARa:RXR (NR concentration 270 nM, RXRa partner concentration 90 nM)
Method in brief: as §1

[19] = system: RARa homodimer (NR concentration 270 nM)
Method in brief: as §1

[20] = system: RARb:RXRa (NR concentration 270 nM, RXRa partner concentration 90 nM)
Method in brief: as §1

Row | Sequence | PBM binding z-score [1] | PBM binding z-score [2] | PBM binding z-score [3] | PBM binding z-score [4] | PBM binding z-score [5] | PBM binding z-score [6] | PBM binding z-score [7] | PBM binding z-score [8] | PBM binding z-score [9] | PBM binding z-score [10] | PBM binding z-score [11] | PBM binding z-score [12] | PBM binding z-score [13] | PBM binding z-score [14] | PBM binding z-score [15] | PBM binding z-score [16] | PBM binding z-score [17] | PBM binding z-score [18] | PBM binding z-score [19] | PBM binding z-score [20]
1 | ACTGTTAGTTGAGACGAGGGCAACCGATAGGTTG | 0.919 | 0.0939 | -0.0594 | 0.0493 | 0.747 | 0.275 | 0.412 | -0.13 | -0.0644 | 0.0713 | -0.176 | 0.773 | 0.909 | 0.848 | 0.542 | 1.2 | 0.0894 | 0.667 | 0.756 | 1.21
2 | AGTCAGAGTTCAGGACGAGGTAACGTAAAGCACG | 3.72 | 3.51 | 0.881 | 1.82 | -0.0374 | 3.02 | 2.26 | 2.51 | 0.689 | 2.1 | -0.749 | 0.676 | 0.355 | -0.341 | 1.36 | 3.45 | 1.88 | 2.67 | 0.511 | 3.62
3 | ATGTCTAGGTAACCAAGTTCAGTGAATGCCGAAC | 0.425 | 0.708 | 0.547 | 0.184 | 0.286 | 1.08 | 0.622 | 0.664 | -0.0406 | 0.432 | 2.35 | 2.35 | 0.0462 | -0.029 | 0.338 | 2 | 1.53 | 0.884 | -0.202 | 1.21
4 | TCAGACAGGTGTAGGTAACTCAGGTACGCAGTCG | 0.401 | 1.02 | 0.205 | 0.34 | -0.0818 | 0.643 | 0.472 | 1.78 | 3.54 | 2.76 | 2.33 | 0.315 | 0.327 | -0.523 | 0.265 | 0.373 | 0.461 | 0.495 | 0.784 | 0.406
5 | CTCGAAAGGTCGGTTGACGTGAGTATACGGATAA | 1.71 | 1.46 | 0.0257 | 1.44 | 0.0927 | 2.2 | 0.565 | 0.822 | 0.194 | 0.528 | 0.129 | 0.68 | 0.821 | 0.0479 | 0.644 | 1.01 | -0.25 | 1.5 | -0.0456 | 2.91
6 | CGTCCAAGGTCAGTGCTAGGTCAGTGAAAGCATT | 4.03 | 3.44 | 0.709 | 2.75 | -0.278 | 3.28 | 1.44 | 2.57 | 0.1 | 1.31 | 2.24 | 2.77 | -0.328 | -1.29 | 3.27 | 3.4 | 0.647 | 4.37 | 0.898 | 4.79
7 | ACTATTAGTTGACTTAGGGCAACCGCTACGACGC | 0.0697 | 0.317 | -0.0272 | -0.056 | 0.492 | -0.0454 | 0.482 | -0.131 | 0.1 | -0.0911 | -0.144 | 0.703 | 0.862 | 0.674 | 0.236 | 0.0683 | -0.0423 | 0.605 | 0.391 | 0.745
8 | ACTTACGGGTCAACGAGGTGATAGCACGCGTATA | 6.81 | 4.17 | 0.0422 | 3.7 | 0.296 | 5.53 | 5.36 | 5 | 2.26 | 4.11 | 3.7 | 4.4 | 2.02 | 1.22 | 2.44 | 3.94 | 0.307 | 5.09 | 1.19 | 4.04
9 | CCTAGTTGCTCAGGAGGTCACACACCGGATATGA | 3.45 | 3.66 | 2.47 | 3.74 | 0.953 | 4.23 | 1.96 | 2.65 | 0.83 | 1.79 | 0.887 | 2.47 | 0.559 | 1.01 | 3.26 | 4.39 | 1.59 | 4.49 | 2.6 | 3.64
10 | CGTCCAAGGTCAAAGGTCTGTGAAGAGATGACGG | 7.64 | 5.46 | 1.27 | 4.26 | 0.554 | 5.87 | 7.08 | 6.81 | 4.47 | 6.48 | 3.5 | 4.39 | 1 | 0.0198 | 3.15 | 4.82 | 1.13 | 6.06 | 0.626 | 5.4
11 | GGAACTAGGGCAAGTTGATAGCAGAGTTTGATGG | 0.0855 | 0.0269 | 0.0494 | -0.0975 | -0.374 | 2.15 | 3.63 | 3.21 | 1.12 | 2.57 | 7.19 | 6.86 | 0.964 | 0.266 | 0.42 | 0.0404 | 0.803 | -0.0697 | -0.11 | 1.69
12 | ACTATTACTTGACTTAGGGCAACCGATACGACGC | 0.391 | 0.445 | 1.02 | 0.691 | 1.56 | 0.231 | 1.19 | 0.283 | 0.727 | 0.716 | 0.692 | 0.81 | 1.57 | 1.96 | 1.24 | 0.284 | 0.533 | 0.623 | 1.42 | 0.876
13 | TCTTGTAGATCAACCAGGTTAAGAAAGCCTGAGT | 0.429 | 0.506 | -0.188 | 0.429 | -0.277 | 0.901 | -0.376 | 1.51 | 2.7 | 2.07 | 2.07 | 0.996 | -0.047 | 0.818 | -0.217 | 0.658 | 0.148 | 0.664 | 0.037 | 0.316
